PfHsp40 yeast – rescue of yeast from PfHsp40 toxicity, primary screen, S. cerevisiae, ATP luminescence; S. cerevisiae expressing PfHsp40, growth rescue; growth rescue, % at 12.5 µM; actives 0.68% (n = 340,000); in the data active means growth rescue above about 28%, passing the limit was not always enough;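 further: yeast W303a lacking pdr1 and pdr3 grown in galactose medium; growth measured after three days at 30 °C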
MazF activator – activators of E. coli MazEF toxin-antitoxin RNase, primary screen, biochemical, fluorescence, uHTS; Endoribonuclease toxin MazF (Escherichia coli (strain K12)), P0AE70; FAM/BHQ RNA-DNA oligo cleavage fluorescence, 5 h; activation, % at 20 µM; actives 0.32% (n = 350,000); AID 504720, 2011; in the data active means activation above about 50%
Target sequence (P0AE70 whole entry, looked up): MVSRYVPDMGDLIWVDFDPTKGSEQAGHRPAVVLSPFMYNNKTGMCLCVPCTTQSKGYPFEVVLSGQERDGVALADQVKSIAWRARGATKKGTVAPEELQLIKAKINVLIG
DUSP3 inh – VHR1 phosphatase inhibitors, primary screen, biochemical, absorbance, uHTS | recombinant VHR phosphatase, pNPP absorbance | inhibition, % at 13.3 µM | actives 0.52% (n = 290,000) | AID 1654, 2009; in the data active means inhibition above about 50%
Target sequence (P51452 whole entry, looked up): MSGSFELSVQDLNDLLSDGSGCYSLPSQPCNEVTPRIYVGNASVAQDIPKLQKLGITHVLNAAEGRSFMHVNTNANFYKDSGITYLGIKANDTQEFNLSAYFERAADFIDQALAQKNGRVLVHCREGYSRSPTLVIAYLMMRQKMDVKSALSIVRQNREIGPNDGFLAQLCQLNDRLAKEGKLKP
PrP UTR inh – inhibition of PrP 5' UTR reporter expression. inhibition, % (no concentration beside the values). actives 0.35% (n = 340,000). AID 488862, 2010. cell-based PrP 5' UTR mRNA reporter, plate reader; in the data active means inhibition above about 52%; further: 0 = median of the neutral control wells
BJeLR viability – MLPCN primary cell-based screen for lethality selective to Ras in HRASV12 cells; BJeLR (HRASV12) viability, CellTiter-Glo ATP luminescence, 48 h; AID 1554, 2009; inhibition, % (no concentration beside the values); actives 0.17% (n = 300,000); in the data active means inhibition above about 50%
PrPC surface inh – inhibitors of human cell surface prion protein PrPC, primary screen, cell-based, TR-FRET | Major prion protein (Homo sapiens), P04156 | TR-FRET read-out | inhibition, % at 13.8 µM | actives 0.43% (n = 370,000) | AID 720596, 2013; in the data active means inhibition above about 24%; further: 0% = median of the test wells and 100% = reference compound wells
Active calls of the source: *. A selection: hits, their analogues and other compounds. The true share with any hit is near 2.1%.

Screening CC1CCN(c2ccc3c(c2)S(=O)(=O)c2ccccc2C3=O)CC1 returned PfHsp40 yeast 199*, MazF activator -143, PrP UTR inh -54, BJeLR viability -10 and PrPC surface inh -18.
CCN(CC)c1ccc(/C=N/NC(=O)c2nnn(-c3nonc3N)c2C(C)C)c(O)c1 was read as PfHsp40 yeast 2, MazF activator 1, DUSP3 inh 2, PrP UTR inh 34, BJeLR viability 88* and PrPC surface inh 23.
Screening CCCN1CNc2c(c(=O)[nH]c(=S)n2-c2ccc(Cl)cc2)C1 returned PfHsp40 yeast 1, MazF activator 4, DUSP3 inh 10, PrP UTR inh -24 and PrPC surface inh -27.
For O=C(C1COc2ccccc2O1)N1CCCCC1 (stereo not drawn) the results were PfHsp40 yeast -1, MazF activator 5, PrP UTR inh -16 and PrPC surface inh -7.
For CCCN(C(=O)CSc1n[nH]c(-c2ccc(OC)cc2)n1)c1c(N)n(Cc2ccccc2)c(=O)[nH]c1=O the results were PfHsp40 yeast -2, MazF activator 9, PrP UTR inh -11, BJeLR viability -2 and PrPC surface inh 0.
`CC1=CC(C)(C)N(S(=O)(=O)c2ccc(C)cc2)c2ccc(C)cc21` gave PfHsp40 yeast 165*, MazF activator -11, DUSP3 inh 31, PrP UTR inh -37, BJeLR viability 29 and PrPC surface inh 15.
For Cc1cccc(NC(=O)Cn2c(=O)n(CCC(=O)NC3CCCC3)c(=O)c3ccccc32)c1 the results were PfHsp40 yeast -1, MazF activator 84*, DUSP3 inh 0, PrP UTR inh -11, BJeLR viability -5 and PrPC surface inh -4.
`COc1ccc(CN2CCC(n3nccc3NC(=O)c3ccc4c(c3)OCO4)CC2)cc1C` gave PfHsp40 yeast 0, MazF activator -12, DUSP3 inh 52*, PrP UTR inh -6, BJeLR viability 4 and PrPC surface inh 0.
COc1ccc([N+](=O)[O-])cc1N(CC(=O)NCCSc1ccc(C)cc1)S(C)(=O)=O was read as PfHsp40 yeast 1, MazF activator 2, DUSP3 inh -12, PrP UTR inh -20, BJeLR viability -11 and PrPC surface inh -12.
`CCc1ccc2nc(N(CCCN(C)C)C(=O)c3ccc(S(=O)(=O)N4CCc5ccccc5C4)cc3)sc2c1` gave PfHsp40 yeast -2, MazF activator -13, DUSP3 inh 10, PrP UTR inh 11, BJeLR viability 4 and PrPC surface inh -7.
COc1ccc(C(=O)CSc2cc(C)[nH]c(=O)n2)cc1 was read as PfHsp40 yeast -1, MazF activator -3, DUSP3 inh 50*, PrP UTR inh -60, BJeLR viability -5 and PrPC surface inh -11.
Screening Cc1cc(C)c2c3c(c(-c4ccccc4)n2n1)c(=O)n(C)c(=O)n3C returned PfHsp40 yeast 10, MazF activator 7, PrP UTR inh -18 and PrPC surface inh 6.
For O=C(NCc1ccc(F)cc1)C1CCCN1C(=O)Nc1ccc(F)cc1 (stereo not drawn) the results were PfHsp40 yeast -1, MazF activator 9, DUSP3 inh 4, PrP UTR inh -1, BJeLR viability -7 and PrPC surface inh 6.
For CC1CCC(NC(=O)CCC(=O)N2CC(C)Oc3ccccc32)CC1 (stereo not drawn) the results were PfHsp40 yeast 0, MazF activator 2, DUSP3 inh 9, PrP UTR inh -33, BJeLR viability -5 and PrPC surface inh 1.
`CCCCN1C(=O)C(CC(=O)NCCN2CCOCC2)CC(C(=O)N2CCOCC2)=C1C` (stereo not drawn) gave MazF activator -3 and PrPC surface inh -8.
`Cc1ccnc(SC2CC(=O)N(c3ccc(C(C)C)cc3)C2=O)n1` (stereo not drawn) gave PfHsp40 yeast -1, MazF activator 7, DUSP3 inh 51*, PrP UTR inh -13, BJeLR viability -4 and PrPC surface inh -4.
For Cc1ccc(Nc2c([N+](=O)[O-])ccc3c2=NC2(CCCCC2)N=3)cc1 the results were PfHsp40 yeast 59*, MazF activator 9, DUSP3 inh 42, PrP UTR inh -33, BJeLR viability 2 and PrPC surface inh -18.
`Cc1ccc(-c2nc3sc(C#N)c(N)n3c(=O)c2C#N)cc1` gave PfHsp40 yeast 0, MazF activator 733*, DUSP3 inh 18, PrP UTR inh -24, BJeLR viability -2 and PrPC surface inh -6.
For COc1ccccc1/C=C(/CC(=O)NCc1ccccc1)c1nc2ccccc2s1 the results were PfHsp40 yeast -1, MazF activator 13, DUSP3 inh 54*, PrP UTR inh -24, BJeLR viability -22 and PrPC surface inh -3.
For CC1=C(C(=O)N(C(C)C)C(C)C)CC(CC(=O)NCc2ccco2)C(=O)N1CCCN1CCCC1=O (stereo not drawn) the results were PrPC surface inh -6.
Screening Cc1cccc(C(=O)NNC(=S)NC(=O)c2ccccc2)c1 returned PfHsp40 yeast 127*, MazF activator -13, PrP UTR inh -4, BJeLR viability 0 and PrPC surface inh -6.
For CCCn1c2ccccc2c2cc(C(=O)O)ccc21 the results were PfHsp40 yeast 325*, MazF activator -5, DUSP3 inh 0, PrP UTR inh -17, BJeLR viability -5 and PrPC surface inh -2.
Screening Cc1c(C(c2ccc(O)cc2)c2c(O)c3ccccc3oc2=O)c(=O)n(-c2ccccc2)n1C (stereo not drawn) returned PfHsp40 yeast 1, MazF activator 2, DUSP3 inh -7, PrP UTR inh -17, BJeLR viability -16 and PrPC surface inh 4.
Screening CSc1nc2ccc(NC(=O)c3ccco3)cc2s1 returned PfHsp40 yeast 2, MazF activator -3, DUSP3 inh 36, PrP UTR inh -96, BJeLR viability -8 and PrPC surface inh 11.
COc1ccccc1-c1ccc(SCc2ccc(C)cc2)nn1 was read as PfHsp40 yeast 26*, MazF activator -1, DUSP3 inh 22, PrP UTR inh -30, BJeLR viability -6 and PrPC surface inh 5.
O=C(N/N=C/c1cc(Cl)ccc1O)c1ccccc1Br was read as PfHsp40 yeast 108*, MazF activator 4, DUSP3 inh 30, PrP UTR inh 3, BJeLR viability 7 and PrPC surface inh -1.
Screening CSc1ncccc1C(=O)N1CCN(S(=O)(=O)c2ccc3ccccc3c2)CC1 returned PfHsp40 yeast 1, MazF activator 3, PrP UTR inh -16 and PrPC surface inh -3.
`CCC(C)NC(=O)c1ccc2c(c1)S(=O)(=O)c1ccccc1C2=O` (stereo not drawn) gave PfHsp40 yeast 0, MazF activator -2, DUSP3 inh 56*, PrP UTR inh -3, BJeLR viability -1 and PrPC surface inh -18.
For S=C(NCCCc1cnc[nH]1)NCCCN(Cc1ccc(Cl)cc1)c1ccc(Br)cn1 the results were PrPC surface inh -15.
